Measurements taken from PubChem BioAssay (NCATS).
Inconclusive results are not listed. Activity calls are given as the source filed them. Calls follow the shape of the dose curve; as a rule, active = well fitted curve in the direction sought with a large enough effect; inconclusive = small, poorly fitted or top-dose-only effect, or another doubt; inactive = no such curve, though single readings can be large; an effect the other way counts as inactive or inconclusive.

Legend:
[1] = qHTS assay for measurement of the activity of small molecule inhibitors on Zika virus induced Caspase-3 activity in human astrocytoma cells (AID 1224859);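 also: plate controls were ZIKV-infected untreated cells for no effect and uninfected cells for full effect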
Outline: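 A cell-based luminescent caspase-3/7 assay used SNB-19 cells infected with ZIKV (2 FFU/cell) for 6 h following 1 h compound pretreatment.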

[2] = qHTS assay to identify small molecule inhibitors of chordoma cells - UCH-1 (AID 1259355); also: % is scaled to controls: 0 for no effect and ±100 for the full control effect; nearly all actives have a fitted effect of over 55% in size
Outline: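 A 48hr growth-inhibition format: each drug tested at 15 concentrations together with added auranofin, camptothecin, doxorubicin, rubitecan and topotecan, with cell viability quantified as CellTiter-Glo luminescence.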

[3] = qHTS assay to identify small molecule inhibitors of chordoma cells - UCH-2 (AID 1259356); also: series mostly up to about 46 µM; % is scaled to controls: 0 for no effect and ±100 for the full control effect
[4] = P-glycoprotein substrates identified in KB-8-5-11 adenocarcinoma cell line, qHTS therapeutic library screen (AID 1346987); also: series mostly up to about 44 µM; % is scaled to controls: 0 for no effect and ±100 for the full control effect; nearly all actives have a fitted effect of over 65% in size
Outline: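 Luminescence from CellTiter-Glo, read 5 min after addition, quantified survival of KB-8-5-11 (P-gp-overexpressing) cells exposed to compounds for 72 h. AC50 was derived from concentration-response curves.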

[5] = NS1 protein of Zika virus - qHTS assay to identify small molecule inhibitors in human HEK 293 cells (AID 1347053);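 also: series mostly up to about 46 µM; plate controls were infected untreated cells for no effect and uninfected cells for full effect; nearly all actives have a fitted effect of over 55% in size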
Outline: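 TR-FRET signal from two anti-ZIKV NS1 antibodies quantified NS1 in HEK 293 cells 24 h after MR766 infection at MOI = 0.5; compounds were added 1 h before virus. Uninfected cells and infected cells defined the NS1 normalization range.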

[6] = qHTS of pediatric cancer cell lines to identify multiple opportunities for drug repurposing: Primary screen for TC32 cells (AID 1347089); also: % is scaled to controls: 0 for no effect and ±100 for the full control effect; nearly all actives have a fitted effect of over 60% in size
Outline: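 In the primary qHTS, MIPE compounds were tested at 11 concentrations (0.78 nM to 46 µM) and NPC compounds at 8 (0.59 nM to 46 µM) on TC32 cells for 48 h. CellTiter-Glo luminescence gave viability.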

[7] = qHTS of pediatric cancer cell lines to identify multiple opportunities for drug repurposing: Primary screen for DAOY cells (AID 1347090);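 also: series mostly up to about 46 µM; plate controls were DMSO for no effect and bortezomib for full effect; nearly all actives have a fitted effect of over 55% in size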
Outline: (§1)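 Eight- or eleven-point concentration series, 48 h treatment at 37 degrees C in growth media; readout CellTiter-Glo luminescence. Potency and efficacy were taken from the concentration-response curves.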

[8] = qHTS of pediatric cancer cell lines to identify multiple opportunities for drug repurposing: Primary screen for SJ-GBM2 cells (AID 1347091);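 also: plate controls were DMSO neutral control for no effect and bortezomib for full effect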
Outline: as §1

[9] = qHTS of pediatric cancer cell lines to identify multiple opportunities for drug repurposing: Primary screen for SK-N-MC cells (AID 1347093);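 also: series mostly up to about 46 µM; plate controls were DMSO neutral control for no effect and bortezomib for full effect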
Outline: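 Metabolically active cells were quantified by ATP-dependent luminescence (CellTiter-Glo, 15 min at room temperature) following 48 h treatment. Cells had been plated at 500-1,000 per well and settled for 5 h beforehand.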

[10] = qHTS of pediatric cancer cell lines to identify multiple opportunities for drug repurposing: Primary screen for BT-37 cells (AID 1347094);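 also: series mostly up to about 57 µM; plate controls were DMSO for no effect and bortezomib for full effect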
Outline: (§2)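 Primary screen of approved and investigational compounds on cells in growth media at 37 degrees C, 5% CO2. MIPE set at 11-point and NPC set at 8-point dilutions; viability scored by ATP-based luminescence at 48 hours.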

[11] = qHTS of pediatric cancer cell lines to identify multiple opportunities for drug repurposing: Primary screen for NB-EBc1 cells (AID 1347095);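 also: plate controls were DMSO neutral control for no effect and bortezomib for full effect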
Outline: as §2

[12] = qHTS of pediatric cancer cell lines to identify multiple opportunities for drug repurposing: Primary screen for A673 cells (AID 1347092); also: % is scaled to controls: 0 for no effect and ±100 for the full control effect; nearly all actives have a fitted effect of over 45% in size
Outline: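 48 h compound exposure, A673, 500-1,000 cells/well, 37 degrees C/5% CO2. MIPE: 11-point, 0.78 nM-46 µM; NPC: 8-point, 0.59 nM-46 µM (final). Readout CellTiter-Glo luminescence after 15 min RT.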

Nc1ccc(S(=O)(=O)NCc2ccccc2)cc1
inactive: outcome [1] | Potency [2] | Potency [3] | Potency [4] | Potency [5] | Potency [6] | Potency [7] | Potency [8] | Potency [9] | Potency [10] | Potency [11]

NC1CCN(c2nc3c(cc2F)c(=O)c(C(=O)O)cn3-c2ccc(F)cc2F)C1 (centres undefined)
inactive: outcome [1] | Potency [2] | Potency [3] | Potency [4] | Potency [5] | Potency [6] | Potency [7] | Potency [8] | Potency [9] | Potency [10] | Potency [11]

CC1(COc2ccc(CC3SC(=O)NC3=O)cc2)CCCCC1 (centres undefined)
inactive: outcome [1] | Potency [2] | Potency [3] | Potency [4] | Potency [5] | Potency [6] | Potency [7] | Potency [8] | Potency [9] | Potency [11]

CCCCC(CC)COC(=O)/C=C/c1ccc(OC)cc1 (centres undefined)
inactive: outcome [1] | Potency [2] | Potency [3] | Potency [4] | Potency [5] | Potency [6] | Potency [7] | Potency [8] | Potency [9] | Potency [10] | Potency [11]

CC(C)(Cc1c[nH]c2ccccc12)NCC(O)COc1ccccc1C#N (centres undefined)
inactive: outcome [1] | Potency [2] | Potency [3] | Potency [4] | Potency [5] | Potency [6] | Potency [7] | Potency [8] | Potency [9] | Potency [10] | Potency [11]

CCCCC(CC)CN1CN(CC(CC)CCCC)CC(C)(N)C1 (centres undefined)
inactive: outcome [1] | Potency [2] | Potency [3] | Potency [4] | Potency [5] | Potency [6] | Potency [7] | Potency [8] | Potency [12] | Potency [11]

NCCNC(=O)c1ccc(Cl)cn1
inactive: outcome [1] | Potency [2] | Potency [3] | Potency [4] | Potency [5] | Potency [6] | Potency [7] | Potency [8] | Potency [9] | Potency [10] | Potency [11]

N[C@H](C(=O)O)[C@@H](O)c1ccc(O)c(O)c1
inactive: outcome [1] | Potency [2] | Potency [3] | Potency [4] | Potency [5] | Potency [6] | Potency [7] | Potency [8] | Potency [12] | Potency [11]

Cc1cccc(C)c1NC(=O)CN1CCCC1
inactive: outcome [1] | Potency [2] | Potency [3] | Potency [4] | Potency [5] | Potency [6] | Potency [7] | Potency [8] | Potency [12] | Potency [10] | Potency [11]

CC(C)Cn1cnc2c1c(=O)n(C)c(=O)n2C
inactive: outcome [1] | Potency [2] | Potency [3] | Potency [4] | Potency [5] | Potency [6] | Potency [7] | Potency [8] | Potency [12] | Potency [10] | Potency [11]

CCCN(CCC)S(=O)(=O)c1ccc(C(=O)O)cc1
inactive: outcome [1] | Potency [2] | Potency [3] | Potency [4] | Potency [5] | Potency [6] | Potency [7] | Potency [8] | Potency [12] | Potency [11]

O=C1C(CCS(=O)c2ccccc2)C(=O)N(c2ccccc2)N1c1ccccc1 (centres undefined)
inactive: outcome [1] | Potency [2] | Potency [3] | Potency [4] | Potency [5] | Potency [6] | Potency [7] | Potency [8] | Potency [9] | Potency [10] | Potency [11]

C/C=C/c1ccc(O)c(OC)c1
inactive: outcome [1] | Potency [2] | Potency [3] | Potency [4] | Potency [5] | Potency [6] | Potency [7] | Potency [8] | Potency [12] | Potency [11]

O=C1OC(CN2CCOCC2)CN1/N=C/c1ccc([N+](=O)[O-])o1 (centres undefined)
inactive: outcome [1] | Potency [2] | Potency [3] | Potency [4] | Potency [5] | Potency [6] | Potency [7] | Potency [8] | Potency [9] | Potency [10] | Potency [11]

CCN[C@@H]1C[C@H](N)[C@@H](OC2OC(CN)=CCC2N)[C@H](O)[C@H]1O[C@H]1OC[C@](C)(O)[C@H](NC)[C@H]1O (some centres undefined)
inactive: activity change, negative = inhibition [1] 15.8% [at 0.568 µM] | Potency [2] | Potency [3] | Potency [4] | activity change, negative = inhibition [5] -23.1% [at 0.593 µM] | activity change, negative = cytotoxic [6] 2.31% [at 0.594 µM] | activity change, negative = cytotoxic [7] 1.01% [at 0.597 µM] | activity change, negative = cytotoxic [8] 1.88% [at 0.597 µM] | activity change, negative = cytotoxic [9] -24.4% [at 0.597 µM] | activity change, negative = cytotoxic [10] 5.98% [at 0.745 µM] | activity change, negative = cytotoxic [11] -22.3% [at 0.597 µM]

CC(=O)OCC1=C(C(=O)O)N2C(=O)[C@@H](NC(=O)CSc3ccncc3)[C@H]2SC1
inactive: outcome [1] | Potency [2] | Potency [3] | Potency [4] | Potency [5] | Potency [6] | Potency [7] | Potency [8] | Potency [12] | Potency [10] | Potency [11]

CCc1cc(Cl)c(OC)c(C(=O)NC[C@@H]2CCCN2CC)c1O
inactive: outcome [1] | Potency [2] | Potency [3] | Potency [4] | Potency [5] | Potency [6] | Potency [7] | Potency [8] | Potency [9] | Potency [10] | Potency [11]

Nc1ccc(S(=O)(=O)Nc2cnc3ccccc3n2)cc1
inactive: outcome [1] | Potency [2] | Potency [3] | Potency [4] | Potency [5] | Potency [6] | Potency [7] | Potency [8] | Potency [9] | Potency [10] | Potency [11]

C/C=C/C=N/NC(=O)c1ccncc1
inactive: outcome [1] | Potency [2] | Potency [3] | Potency [4] | Potency [5] | Potency [6] | Potency [7] | Potency [8] | Potency [9] | Potency [11]

CC(=O)Nc1ncc([N+](=O)[O-])s1
inactive: outcome [1] | Potency [2] | Potency [3] | Potency [4] | Potency [5] | Potency [6] | Potency [7] | Potency [8] | Potency [12] | Potency [10] | Potency [11]
